# “And” between values parts separate entries of the source, which are not always exact repeats. Equal values may be shown once. The panel holds about 83,000 compounds, 20% with a hit somewhere; the sample as a whole holds those more often.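 Each cell line was grown in a 96-well plate and treated with one concentration of compound for 48 hours. Values below 10 were considered active.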 Unmarked numbers belong to inactive results. The source made the active and inactive calls.
# Assays:
# Experiment in all cases: NCI-60 one-dose screen, 48 h (100 = growth as untreated, 0 = no growth, -100 = all killed)
# NCI-H23 lung = details: 10 µM unless noted
# NCI-H226 lung = details: 10 µM unless noted
# NCI-H322M lung = details: 10 µM unless noted
# HOP-62 NSCLC = details: 10 µM unless noted
# NCI-H460 lung = details: 10 µM unless noted
# NCI-H522 lung = details: 10 µM
# A549/ATCC NSCLC = details: 10 µM unless noted
# 786-0 renal = details: 10 µM unless noted
# COLO 205 colon = details: 10 µM unless noted
# DU-145 prostate = details: 10 µM unless noted
# K-562 leukemia = details: 10 µM unless noted
# MALME-3M melanoma = details: 10 µM unless noted
# MDA-MB-231 breast = details: 10 µM unless noted
# RXF 393 renal = details: 10 µM unless noted
# SF-268 CNS = details: 10 µM unless noted
# SF-295 CNS = details: 10 µM unless noted
# SF-539 CNS = details: 10 µM unless noted
# UACC-257 melanoma = details: 10 µM unless noted
# M14 melanoma = details: 10 µM unless noted
# HOP-92 NSCLC = details: 10 µM
Compound,growth (NCI-H23 lung),growth (NCI-H226 lung),growth (NCI-H322M lung),growth (HOP-62 NSCLC),growth (NCI-H460 lung),growth (NCI-H522 lung),growth (A549/ATCC NSCLC),growth (786-0 renal),growth (COLO 205 colon),growth (DU-145 prostate),growth (K-562 leukemia),growth (MALME-3M melanoma),growth (MDA-MB-231 breast),growth (RXF 393 renal),growth (SF-268 CNS),growth (SF-295 CNS),growth (SF-539 CNS),growth (UACC-257 melanoma),growth (M14 melanoma),growth (HOP-92 NSCLC) [%]
O=c1n(CC2CO2)c(=O)n(CC2CO2)c(=O)n1CC1CO1 (stereo not drawn),69.2%,80.1%,70.4%,57%,19.2%,45.1%,44.3%,44.7%,74.8%,25.7%,81.3%,70.7%,107%,64.2%,47.9%,13.9%,28.6%,61.4%,61.9%,
Nc1ccc2c(O)cc(S(=O)(=O)O)cc2c1,93.8% and 96.2%,96% and 91.9%,103% and 119%,86.1% and 92.4%,98.4% and 102%,106% and 88.1%,105% and 92.1%,98.9% and 105%,,114% and 110%,93% and 96.7%,122% and 111%,107% and 106%,110% and 89.3%,118% and 101%,99.5%,87.2% and 96%,101% and 94.3%,98.7%,
O=CN1CCCCC1,91.5%,105%,99.4%,102%,112%,104%,122%,102%,136%,114%,104%,103%,104%,,105%,97.8%,99.8%,104%,121%,
Brc1ccc(SSc2ccc(Br)cc2)cc1,72.5%,93.7%,91.8%,75.3%,68.1%,85.2%,66.7%,59%,90.6%,93.6%,89.9%,74.8%,,74.6%,58.9%,52.2%,56.1%,97.7%,68.7%,
COc1cc(C(O)C2C(=O)OCC2C2(c3ccc4c(c3)OCO4)SCCCS2)cc(OC)c1OC (stereo not drawn),93.8%,100%,104%,101%,107%,86.5%,97.1%,103%,94.2%,103%,97.7%,91.1%,95.3%,101%,94.3%,92.9%,102%,104%,96.8%,
CC(=O)OC(C)C(=O)NCC(C)O (stereo not drawn),100%,,90.7%,100%,98.2%,109%,108%,94.9%,107%,104%,97.9%,108%,124%,113%,100%,,102%,108%,97.8%,
CC(C)C(C)(C)c1ccc(O)cc1,103%,99.3%,102%,104%,104%,99.7%,102%,,108%,107%,50.4%,107%,108%,112%,99.8%,118%,99.4%,104%,105%,
Fc1ccc([I+]c2ccc(F)cc2)cc1,53.7%,71.8%,76.1%,78.7%,86.1%,68.8%,80.9%,,62.2%,92.1%,43.2%,61.1%,,101%,58.9%,95.4%,62.1%,85.5%,79%,
Cc1cc(-c2cc(C)c(O)c(C)c2)cc(C)c1O,87.3%,96.2%,93.7%,73.9%,102%,63.3%,90.2%,,115%,104%,31.9%,75%,75.6%,63.5%,92.9%,86.1%,84.9%,92%,71.6%,
NC1CCC(C(=O)O)CC1 (stereo not drawn),111% and 108%,104% and 99.6%,117% and 105%,100% and 91.2%,98.9% and 104%,97.4% and 96%,107% and 108%,102% and 103%,105% and 107%,108% and 115%,107% and 109%,115% and 106%,97.3% and 113%,112% and 106%,105%,106% and 110%,98.9% and 102%,107% and 113%,96.5% and 99.3%,
COc1ccc(Nc2ccc3ccccc3c2)cc1,81.5%,81%,,67.9%,94.1%,,,84.3%,94%,83.2%,31.6%,,77.9%,58.6%,81.2%,79.6%,93.1%,,72.9%,
Oc1ccc(Cc2ccccc2Cl)c(O)c1,89.5%,,86.5%,91.9%,101%,94.7%,98.8%,102%,106%,,91.5%,,71.7%,83.9%,,,93.9%,93.2%,99.1%,89.4
Cn1cnc([N+](=O)[O-])c1Sc1ncn[nH]1,91.7%,102%,101%,96.9%,115%,82.9%,99.4%,102%,,108%,137%,91.6%,106%,26.1%,106%,116%,103%,4.36% (active),95.9%,
CCN(CCNS(C)(=O)=O)c1ccc(N)c(C)c1,99.2% and 85.9%,92.9% and 82.7%,95.1% and 120%,106% and 111%,107% and 99.7%,-70.5% (active),109%,89% and 95.7%,69.6% and 107%,70.4% and 123%,27.9% and 95.5%,93.6% and 119%,109% and 97.4%,72.4% and 78.3%,93.3% and 94.9%,103% and 116%,113% and 105%,89.7%,108% and 98.6%,
O=C(O)CCCl,108%,95.6%,102%,105%,106%,112%,104%,120%,119%,114%,111%,115%,125%,103%,108%,,99.8%,111%,129%,
C/C(=C\c1ccccc1)c1ccccn1,107%,90.9%,96.8%,105%,105%,109%,115%,104%,114%,112%,105%,102%,91%,,99.3%,113%,98.1%,105%,108%,
